Assay outcomes (PubChem BioAssay)
PREPL inh: inhibitors of human prolyl oligopeptidase-like enzyme PREPL; recombinant PREPL, fluorescence polarization activity-based probe; inhibition, % at 5.96 µM; 320,000 compounds, 0.68% hits; in the data active means inhibition above about 43%
Fam108B inh: counter-screen for RBBP9 inhibitors: inhibitors of mouse Fam108B; inhibition, % at 9.51 µM; 300,000 compounds, 0.33% hits; AID 1947; recombinant Fam108B, FP-Rh probe fluorescence polarization;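 active means inhibition above the screen mean inhibition plus 3 SD, computed separately per campaign, cut at about 18% in these data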;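 further: inhibitors lower polarization as less probe binds the enzyme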
LYPLA2 counter: counter-screen for PME1 inhibitors: inhibitors of human LYPLA2; O95372; recombinant LYPLA2, FP-Rh probe fluorescence polarization; inhibition, % at 5.9 µM; 320,000 compounds, 0.38% hits;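 active means inhibition above the screen-wide mean plus 3 SD, limit set per campaign, cut at about 26% in these data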
Target sequence (O95372 whole entry, looked up): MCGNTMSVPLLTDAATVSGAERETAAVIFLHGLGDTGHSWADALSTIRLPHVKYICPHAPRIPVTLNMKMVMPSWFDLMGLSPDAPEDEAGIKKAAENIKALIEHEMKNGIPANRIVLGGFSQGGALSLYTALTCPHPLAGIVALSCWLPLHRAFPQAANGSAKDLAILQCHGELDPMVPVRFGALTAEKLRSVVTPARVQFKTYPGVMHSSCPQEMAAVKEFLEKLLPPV
PME-1 primary: PME-1 (human) inhibition. Q9Y570. recombinant PME-1, FP-Rh probe fluorescence polarization. inhibition, % at 5.9 µM. 320,000 compounds, 0.53% hits. AID 2130;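 active means inhibition above the campaign mean of all compounds plus 3 SD, cut at about 26% in these data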;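 further: competitive labeling of PME-1 active site by serine hydrolase directed probe; inhibitors block probe labeling so polarization falls and inhibition rises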
Target sequence (Q9Y570 whole entry, looked up): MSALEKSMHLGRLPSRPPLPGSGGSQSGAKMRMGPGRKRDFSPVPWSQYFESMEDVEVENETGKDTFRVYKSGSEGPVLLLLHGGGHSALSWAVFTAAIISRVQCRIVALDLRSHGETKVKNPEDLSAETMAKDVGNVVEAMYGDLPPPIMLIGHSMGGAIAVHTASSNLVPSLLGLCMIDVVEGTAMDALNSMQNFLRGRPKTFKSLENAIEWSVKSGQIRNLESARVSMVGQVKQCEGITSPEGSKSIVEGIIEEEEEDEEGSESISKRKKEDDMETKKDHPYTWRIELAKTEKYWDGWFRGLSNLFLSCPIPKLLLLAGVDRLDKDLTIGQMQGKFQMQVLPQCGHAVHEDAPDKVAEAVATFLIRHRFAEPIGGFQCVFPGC
LYPLA1 counter: LYPLA1 (human) inhibition in PME1 counter-screen; 320,000 compounds, 0.16% hits; O75608; AID 2174; recombinant LYPLA1, FP-Rh probe fluorescence polarization; inhibition, % at 5.9 µM;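 active means inhibition above the mean of all tested compounds plus 3 SD, set per campaign, cut at about 14% in these data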;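 further: inhibitors block serine hydrolase probe labeling of LYPLA1 so polarization falls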
LYPLA2 conf: LYPLA2 (human) inhibition, confirmation counter-screen; shares compounds with LYPLA2 counter; AID 2232; inhibition, % at 5.9 µM; recombinant LYPLA2, FP-Rh probe fluorescence polarization; 1,100 compounds, 72% hits;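 active means mean inhibition across replicates above the hit cutoff set in the primary screen, cut at about 26% in these data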;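 further: blocked labeling of the enzyme by serine hydrolase FP-Rh probe lowers polarization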
LYPLA2 gel ABPP: blocks human acyl-protein thioesterase 2 in gel ABPP; AID 652029; rhLYPLA2 in mouse brain proteome, gel ABPP FP-Rh; inhibition, % at 20 µM; 150 compounds, 30% hits; shares compounds with LYPLA2 counter;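 active means inhibition of LYPLA2 enzyme probe labeling above about 50%, limit read from the data; inactive means inhibition below that limit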;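 further: loss of FP-Rh probe labeling of the LYPLA2 gel band measured as band density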
Each line names hits and unclear results; the compound was inactive in the other large screens (follow-up assays come after a bar, where shown). This is a sample that favours compounds with a hit; in the whole collection about 1.3% have one here.

CCCc1nn(C)c(C(N)=O)c1[N+](=O)[O-]	none
COc1ccc(N2CCN(c3ccnc4cc(Cl)ccc34)CC2)cc1	LYPLA2 counter 26 | LYPLA2 conf inactive
COc1ccc(Cl)cc1C(=O)Nc1cccc(-c2ccc3nncn3n2)c1	LYPLA2 counter 27 | LYPLA2 conf 30
COc1ccc(N2CCN(C(=O)CSc3nc4[nH]ncc4c(=O)n3-c3cccc4ccccc34)CC2)cc1	LYPLA2 counter 34 | LYPLA2 conf 30
O=C(Nc1cccnc1)C1CCN(S(=O)(=O)c2ccc(Cl)cc2)CC1	none
N=C1/C(=C\c2ccc(OC(=O)c3ccc(F)cc3)cc2)C(=O)N=C2SC(N3CCCC3)=NN12	none
CC(=O)c1ccc(N2CCN(C(=O)CCCc3nc4ccccc4s3)CC2)cc1	LYPLA2 counter 42 | LYPLA2 conf 44
CCOc1c(OC(C)=O)ccc(/C=C2\N=C(SCC)SC2=O)c1[N+](=O)[O-]	none
O=C(NCCNc1ccc([N+](=O)[O-])cc1C(F)(F)F)c1ccccc1F	LYPLA2 counter 27 | LYPLA2 conf inactive
COc1cccc(-n2c(SCC(N)=O)nc3c([nH]c4ccccc43)c2=O)c1	LYPLA2 counter 174 | LYPLA2 conf inactive
C=CCn1c(SCc2ccc(C(=O)O)cc2)nc2sc(C)c(C)c2c1=O	LYPLA2 counter 43 | LYPLA2 conf 37
COc1ccc(N2CCN(c3ncnc4c3nnn4Cc3ccccc3Cl)CC2)cc1	LYPLA2 counter 35 | LYPLA2 conf 40
CCOc1ccc(C(=O)C2CCN(C(=O)c3ccc([N+](=O)[O-])cc3)CC2)cc1	LYPLA2 counter 33 | LYPLA2 conf 31
COc1cccc(CNS(=O)(=O)c2ccc3c(c2)C(C)(C)C(=O)N3C)c1	none
Cc1nc(N2CCCC2)c2nnn(Cc3ccccc3Cl)c2n1	none
O=C(c1ccc(Cn2c(=O)[nH]c3ccccc3c2=O)cc1)N1CCN(c2ccccc2)CC1	LYPLA2 counter 35 | LYPLA2 conf 28
COC1(OC)N=C(N)C2(C#N)C(c3ccccc3)NC(C)=CC12C#N (configuration not stated)	none
COc1ccccc1NC(=O)CCn1c(=O)c2cccn2c2ccccc21	LYPLA2 counter 26 | LYPLA2 conf inactive
O=C(c1ccc([N+](=O)[O-])cc1)N1CCN(Cc2ccccc2[N+](=O)[O-])CC1	none
Cc1ccc([C@@H]2CC=C(C(=O)O)[C@H](c3cccc(Cl)c3)N2S(=O)(=O)c2ccccc2C)cc1	none (no result: Fam108B inh, LYPLA2 counter, PME-1 primary, LYPLA1 counter)
Cc1ccc(OCC(=O)c2cc(C)n(C3CC3)c2C)c([N+](=O)[O-])n1	none
COc1ccc(N2CCN(C(=O)c3cc4cc(Cl)ccc4[nH]3)CC2)cc1	LYPLA2 counter 37 | LYPLA2 conf 50
CCN(CC)C(=O)c1ccc(S(=O)(=O)N2CCC(c3nc4ccccc4s3)CC2)cc1	LYPLA2 counter 27 | LYPLA2 conf inactive
COc1ccc(CCNC(=O)COc2ccc(-c3ccccc3)cc2)cc1OC	LYPLA2 counter 30 | LYPLA2 conf 31
CC(C)(C)c1ccc(C(=O)N2CCC(C(=O)NC3CCCCCC3)CC2)cc1	LYPLA2 counter 48 | LYPLA2 conf 54 | LYPLA2 gel ABPP inactive
O=C(c1cc(COc2ccc(F)cc2Cl)on1)N1CCC(OCc2cccnc2)CC1	LYPLA2 counter 32 | LYPLA2 conf 33
COc1ccc(N2CCN(C(=O)Cc3ccc(-n4c(=O)[nH]c5ccccc5c4=O)cc3)CC2)cc1	LYPLA2 counter 57 | LYPLA2 conf 51 | LYPLA2 gel ABPP inactive
COc1ccc(-n2nc(C(=O)NCC(=O)N3CCN(c4ccc(F)cc4)CC3)c3ccccc3c2=O)c(OC)c1	LYPLA2 counter 58 | LYPLA2 conf 62 | LYPLA2 gel ABPP inactive
COC(=O)c1ccc(CNC(=O)c2cc(COc3cncc(Cl)c3)on2)cc1	LYPLA2 counter 35 | LYPLA2 conf 35
Cc1cc(O)c(CN(C)C)c2c1C(=O)/C(=C/c1ccco1)O2	none
O=C(CCc1ccccc1)NC(=S)Nc1cc(C(F)(F)F)ccc1N1CCOCC1	LYPLA2 counter 31 | LYPLA2 conf inactive
COC(=O)c1ccc(NC(=O)C(=O)N2CCN(C(=S)Nc3cccc(C)c3C)CC2)cc1	LYPLA2 counter 50 | LYPLA2 conf 42
COC(=O)CSc1nccc(C)n1	LYPLA2 counter 44 | LYPLA2 conf inactive
COc1ccc(CCNC(=S)N2CCC(C(=O)c3ccc(F)cc3)CC2)cc1OC	LYPLA2 counter 27 | LYPLA2 conf 31
O=C(Nc1ccc(F)cc1)C1CCCN1S(=O)(=O)c1ccc(Br)cc1 (configuration not stated)	none
O=C(c1cc(COc2ccc(F)cc2Cl)on1)N1CCCC(OCc2cccnc2)C1 (configuration not stated)	none
N#Cc1ccc(/C=N/NC(=S)Nc2ccc(S(=O)(=O)N3CCOCC3)cc2)cc1	none
COc1cc2c(cc1NC(=O)Nc1ccc(C)cc1)oc1ccccc12	none
CCOc1ccc(C(=O)Nc2ccc3[nH]ncc3c2)cc1	none
CC(=O)c1ccc(N2CCN(C(=O)CCCn3c(=O)[nH]c4ccccc4c3=O)CC2)cc1	LYPLA2 counter 53 | LYPLA2 conf 49
O=C(Nc1cc(S(=O)(=O)N2CCCCC2)ccc1N1CCOCC1)c1cc(=O)[nH]c2ccccc12	LYPLA2 counter 32 | LYPLA2 conf 27
O=C(Nc1ccc(Cl)c(Cl)c1)NC1CCS(=O)(=O)C1 (configuration not stated)	none
COc1ccc(C)cc1NC(=O)C1CCN(C(=O)c2ccc(C(C)(C)C)cc2)CC1	LYPLA2 counter 41 | LYPLA2 conf 44
N#C/C(=N\Nc1ccc(S(=O)(=O)N2CCOCC2)cc1)C(N)=S	none
NC(=O)c1cc([N+](=O)[O-])ccc1Nc1ccccc1	LYPLA2 counter 39 | LYPLA2 conf 32
CC(C)(C)OC(=O)C[C@H]1C/C=C\C[C@H](CC(=O)NCCO)C(=O)NCCOC1=O	none (no result: Fam108B inh, LYPLA2 counter, PME-1 primary, LYPLA1 counter)
CN(C)c1ccc(C(CNS(=O)(=O)c2ccc(F)cc2)c2c[nH]c3ccccc23)cc1 (configuration not stated)	none
CCOC(=O)c1c(-c2ccccc2)oc2ccc(OCC(O)CN(C)C)cc12 (configuration not stated)	none
CCN(Cc1ccc(O)cc1)CC1CCCN(CCc2cccc(F)c2)C1 (configuration not stated)	none
Cc1ccc(C(=O)N2CCC(C(=O)Nc3cccc([N+](=O)[O-])c3)CC2)cc1	LYPLA2 counter 32 | LYPLA2 conf inactive
O=C(O)c1ccc(/C=N\Nc2ccc(S(=O)(=O)N3CCOCC3)cc2[N+](=O)[O-])cc1	none
CCOC(=O)C1CCN(C(=O)CNC(=O)Cn2c(C)cc3ccccc3c2=O)CC1	LYPLA2 counter 29 | LYPLA2 conf inactive
O=[N+]([O-])c1ccc(Oc2cccc(F)c2)c2ccncc12	LYPLA2 counter 43 | LYPLA2 conf 44
NCCCC[C@@H]1NC(=O)[C@H](CCC(=O)O)NC(=O)c2cc([N+](=O)[O-])cc(I)c2SC[C@@H](C(=O)NCC(N)=O)NC1=O	none
O=C(Nc1ccccc1C(=O)N1CCOCC1)c1ccc(Br)cc1	none
O=S(=O)(NCc1ccccc1)NCc1ccc(Cl)cc1Cl	none
